Exocytosis inh: lytic granule exocytosis inhibition; TALL-104 LAMP-1 surface exposure, flow cytometry; cells stimulated with thapsigargin and PMA; inhibition, % at 10 µM; 360,000 compounds, 0.66% hits; AID 651702;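 active means inhibition above about 55%, limit read from the data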
JMJD2C inh: inhibitors of human GASC-1 (JMJD2C) demethylase; inhibition, % at 2.35 µM; 330,000 compounds, 0.069% hits; GST-JMJD2C(1-420) H3K9me3 demethylation, DELFIA europium; Q9H3R0; AID 2099;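 active means more than half of a compound's replicate wells show inhibition beyond 50%, single wells judged on their own value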;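 further: signal counts dimethyl H3K9 product captured on neutravidin plate; 0% = median of DMSO wells and 100% = 0.3 times that DMSO median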
Target sequence (Q9H3R0 1-420 limits assumed): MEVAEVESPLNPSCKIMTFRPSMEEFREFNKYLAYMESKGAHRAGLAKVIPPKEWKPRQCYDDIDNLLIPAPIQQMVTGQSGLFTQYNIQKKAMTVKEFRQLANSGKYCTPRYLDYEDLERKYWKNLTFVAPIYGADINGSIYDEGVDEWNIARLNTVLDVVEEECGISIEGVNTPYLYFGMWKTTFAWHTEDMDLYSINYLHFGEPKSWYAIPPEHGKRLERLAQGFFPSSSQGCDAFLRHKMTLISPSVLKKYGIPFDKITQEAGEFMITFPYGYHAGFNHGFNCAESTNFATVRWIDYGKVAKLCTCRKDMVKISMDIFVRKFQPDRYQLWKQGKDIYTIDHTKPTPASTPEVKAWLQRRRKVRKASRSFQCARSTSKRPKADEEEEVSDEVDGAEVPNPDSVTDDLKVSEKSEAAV
ALR inh: human ALR oxidase inhibition via reduced H2O2. inhibition, % (no concentration beside the values). purified ALR, DTT oxidation, H2O2 HRP-luminol luminescence. 290,000 compounds, 3.8% hits. P55789;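 active means mean replicate inhibition above about 79%, with every replicate also reaching it, limit read from the data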
Target sequence (P55789 whole entry, looked up): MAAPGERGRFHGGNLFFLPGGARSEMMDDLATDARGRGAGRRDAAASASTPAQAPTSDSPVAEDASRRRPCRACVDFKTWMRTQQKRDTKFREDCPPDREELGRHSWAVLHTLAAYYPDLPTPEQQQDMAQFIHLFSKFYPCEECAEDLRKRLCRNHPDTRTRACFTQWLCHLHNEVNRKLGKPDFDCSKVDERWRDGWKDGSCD
SMARCA2 act: increases SMARCA2 function in MMTV reporter cells. MG213 cells, MMTV-luciferase reporter, dexamethasone, overnight. activation, % at 9.1 µM. 370,000 compounds, 1% hits. AID 652017; in the data active means activation above about 7.8%;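 further: 0% = vehicle wells and 100% = reference activator wells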
MIN6 prolif: MIN6 beta-cell proliferation induction; 330,000 compounds, 0.29% hits; MIN6 cells proliferation, ATPlite luminescence, 48 h; cells starved in 0.2% serum; 100% = growth in 10% serum; proliferation, % at 10 µM; AID 2380;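 active means compounds whose signal lies at least 3.5 SD above the mean of all wells on their plate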;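 further: 0% = DMSO-treated cells in low-serum medium and 100% = 10% serum control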
M18AAP inhibitor: PfM18AAP enzyme inhibition; recombinant PfM18AAP, H-Glu-NHMec fluorogenic cleavage; 290,000 compounds, 1.2% hits; AID 1822; inhibition, % at 7.35 µM;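 active means inhibition above the campaign mean inhibition over all tested compounds plus 3 SD, cut at about 28% in these data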;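 further: 0% = plate median of test compound wells and 100% = 2 mM ZnCl2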
The depositor's hits bear a star; x = not tested or not shown. In the library only some 5.4% were active in any assay of this set; here they are far more common.

SMILES | Exocytosis inh | JMJD2C inh | ALR inh | SMARCA2 act | MIN6 prolif | M18AAP inhibitor
CC(=O)Nc1ccc(C(=O)OCC(=O)N2CCCC2)cc1 | -4 | 17 | -2 | -1 | 0 | -10
CC(=O)c1ccc(NC(=O)c2noc(C(C)C)c2[N+](=O)[O-])cc1 | -2 | -1 | -11 | 2 | -3 | -3
C[C@H](O)[C@@H]1CN2CCc3c([nH]c4c(-c5ccccc5)cccc34)[C@@H]2C[C@@H]1N(C)CC1CCCCC1 | x | x | x | -3 | x | x
COC(=O)c1ccc2c(C3(c4c[nH]c5ccccc45)CCN(C(=O)OC(C)(C)C)CC3)c[nH]c2c1 | x | x | x | -7 | x | x
CCN(CC)CCNC(=O)CS(=O)Cc1nc(-c2ccc(Cl)cc2)oc1C (configuration not stated) | -8 | 13 | 99* | -3 | 4 | -3
Cc1ccc(N2C(=O)CSC2c2cccnc2)cc1F (configuration not stated) | -11 | -4 | 100* | -5 | -1 | 4
COc1cc(/C=C/C(=O)OCC(=O)N2CCN(C(=O)c3ccco3)CC2)ccc1O | 1 | 10 | 99* | -3 | 2 | 3
CSc1nc2ccc3nc(NC(=O)c4ccc(C)cc4)sc3c2s1 | 1 | 1 | 0 | 1 | -3 | -3
Cn1ccnc1SCC(=O)Nc1ccc2c(c1)COC2=O | -1 | 7 | 99* | 3 | -2 | 1
Cc1nn(C)c(C(=O)NC2C3CC4CC(C3)CC2C4)c1Cl (configuration not stated) | -1 | -6 | 0 | -2 | 7.7* | -5
Cc1cc(=O)c2c(ccc3c(=O)cc(C)[nH]c32)[nH]1 | x | x | x | 4 | x | x
CCCCN1C[C@@H]2CSCCS(=O)(=O)N2C1=O | x | x | x | -3 | x | x
COc1ccc(C(=O)CC(SCC(NC(C)=O)C(=O)O)c2ccc(Cl)cc2)cc1OC (configuration not stated) | -2 | -6 | 92* | 0 | -6 | 15
COCCn1nnnc1C(c1ccccc1)N1CCN(c2ccccc2)CC1 (configuration not stated) | 2 | -6 | 97* | -1 | 0 | -1
O=C(Nc1cccc(-c2ccc(N3CCCCC3)nn2)c1)c1ccc(Br)o1 | 0 | 17 | x | 7.9* | -7 | x
O=S1(=O)c2ccc(Br)cc2OC2CCCC[C@@H]2N1Cc1ccccc1 (some centres not stated) | x | x | x | -2 | x | x
O=c1oc2cc(O)ccc2cc1-c1ccccc1 | 4 | 2 | 91* | 4 | 1 | 4
Cc1cc(C(=O)C(=O)N(C)C)c(C)n1-c1ccc(Cl)c(Cl)c1 | -4 | -21 | -1 | -5 | 0 | 1
N#Cc1cc(-c2ccccc2)nnc1Sc1ccccc1 | -1 | 102* | 1 | 1 | -2 | 6
N#C/C(=C/Nc1ccccc1)c1ccsc1 | -5 | 5 | 89* | 4 | -3 | -2
COc1cc2c(cc1OC)[N+]([O-])=C(c1ccccc1)C2=O | x | x | x | -3 | x | x
CCn1c(CCCCc2n[nH]c(=S)n2CC)n[nH]c1=S | -1 | 8 | 18 | -3 | -2 | 5
CN(C)c1ccc(/C=N/O)cc1 | 0 | 15 | 99* | -4 | -1 | 0
CC(C)(C)n1cnc2cc(NCc3ccccc3O)ccc21 | 26 | 26 | 99* | 0 | -1 | 1
COc1cc(C(=O)NCC(c2cccnc2)N2CCN(c3ccccc3)CC2)cc(OC)c1OC (configuration not stated) | 6 | 5 | 99* | -1 | 2 | -5
SMILES | Exocytosis inh | JMJD2C inh | ALR inh | SMARCA2 act | MIN6 prolif | M18AAP inhibitor
O=C(CSc1nnc(-c2ccccc2)n1-c1ccc(Cl)cc1)Nc1ccc2cn[nH]c2c1 | x | x | x | 5 | x | x
O=c1c2c(O)cc(O)cc2oc2c(O)ccc(O[C@H]3O[C@@H](CO)[C@H](O)[C@@H](O)[C@@H]3O)c12 | -1 | 3 | 20 | 0 | -2 | x
Cc1ccc(CSCC2Nc3ccc(C(=O)N4CCN(c5cccc(C)c5)C(C)C4)cc3NC2=O)cc1 (configuration not stated) | x | 5 | 14 | x | -7 | 5
O=C(COC(=O)c1ccc(Br)o1)Nc1ncc([N+](=O)[O-])s1 | -1 | 2 | 97* | 2 | 4 | x
O=C1CCN(N=Nc2cccc(Cl)c2)N1 | x | -20 | 11 | x | -2 | 31*
O=C(CSc1ccccc1)Nc1ccc(-c2nc3ccccc3[nH]2)cc1 | -1 | 6 | -9 | 2 | -2 | 4
CCOC(=O)[C@@]12CCCC3=C1N(CCC3)C(=O)[C@H]2CC(=O)NCCCCc1ccccc1 | x | x | x | 1 | x | x
O=C(CSc1nc(O)c(C2CCCCC2)c(=O)[nH]1)Nc1ccc(F)cc1 | 0 | -1 | 99* | 2 | -1 | 7
CC(=O)N1CCN(C(=O)Cn2c(=O)oc3ccccc32)CC1 | -3 | 0 | 20 | 0 | 0 | -4
Cn1c(SCC(=O)Nc2ccccc2)nc(O)cc1=O | -1 | 1 | 99* | 0 | -3 | 1
CCC(=O)NC(=S)Nc1ccccc1C(F)(F)F | -2 | -3 | 68 | 1 | -1 | -9
CC1CN(c2nc(-c3ccc(Br)cc3)nnc2-c2ccccc2)CC(C)N1 (configuration not stated) | 52 | -7 | 97* | 0 | -6 | 3
O=C(O)c1ccccc1/C=N/n1c(C2CCCCC2)n[nH]c1=S | 0 | -16 | 98* | 1 | -2 | 12
N#Cc1c(SCC(=O)Nc2nc3ccccc3s2)sc2c(O)cc(=O)[nH]c12 | 2 | 9 | 99* | -1 | -3 | x
Cc1ccc(Nc2c(-c3ccccn3)nc3cccc(C)n23)cc1 | 0 | -17 | 99* | -5 | -6 | 4
CCOC(=O)[C@@]12CCC3=C1N(CCC3)C(=O)[C@H](CC(=O)NCc1ccccc1)C2 | x | x | x | -2 | x | x
Clc1ccc(OCCCN2CCCC2)cc1Cl | -4 | 3 | -10 | 7.8* | 0 | -12
CCC(=O)N1CCc2cc(OC)c(OC)cc2C1COc1ccccc1OC (configuration not stated) | -2 | -4 | x | 2 | x | -16
COc1cccc(/C=N/N2C(=O)NC3(CCCCC3)C2=O)c1O | -2 | 1 | 84* | -2 | 0 | 1
Cc1ccccc1NC(=O)CCS(=O)(=O)c1ccccc1 | x | x | x | -1 | x | x
CCN(CC)S(=O)(=O)c1ccc(Oc2ccc(S(=O)(=O)N(CC)CC)cc2)cc1 | -7 | -2 | -6 | -7 | -6 | 2
CCOc1ccccc1-n1c(C)cc(C=O)c1C | -2 | 26 | -2 | -1 | -3 | 4
CCN(CC)C(=O)CC[C@H]1CC[C@]2(CCCN(S(=O)(=O)C3CCCCC3)C2)O1 | x | x | x | -2 | x | x

Assay outcomes as filed in PubChem.
